HADH2 inh: HADH2 (human) dehydrogenase inhibition; Q99714; recombinant HADH2, NADH fluorescence, beta-hydroxybutyryl-CoA; Potency, µM (titrated, usually from 57.1 µM), for the others: at the highest dose activity change, negative = inhibition, hits mostly inhibitors; hit rate 3.4% among 73,000; note: potency is the fitted concentration of half-maximal effect; % is set by controls: 0 for no effect and ±100 for the full control effect; nearly all actives have a fitted effect of over 60% in size
Target sequence (Q99714 whole entry, looked up, one chain of several): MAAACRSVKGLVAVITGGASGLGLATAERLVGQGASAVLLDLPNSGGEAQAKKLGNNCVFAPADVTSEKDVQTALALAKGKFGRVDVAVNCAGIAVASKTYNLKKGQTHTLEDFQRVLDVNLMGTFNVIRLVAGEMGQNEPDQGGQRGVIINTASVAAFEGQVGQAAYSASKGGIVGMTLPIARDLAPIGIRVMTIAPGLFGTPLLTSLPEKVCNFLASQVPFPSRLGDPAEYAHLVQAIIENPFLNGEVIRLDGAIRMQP
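Activity measured as NADH fluorescence gain (360/450 nm), taken as the change between first and last reads of a 4-min kinetic run. Conditions: pH 9.0 Tris buffer, 20 nM E. coli-expressed His-tagged enzyme, 1 mM NAD+, 90 uM beta-hydroxybutyryl-CoA; 15-min compound preincubation.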
4MU fluor: compounds fluorescent in 4-MU spectral region | compound autofluorescence, 340/450 nm, 4-MU equivalents; active compounds read high | max dye-equivalent concentration, M | hit rate 11% among 59,000 | AID 589; in the data active = max dye-equivalent concentration above about 10 nM; inconclusive = mostly about 1.1 nM to 9.6 nM
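Compounds in 100 mM Tris, pH 8.0, sat 15 min at room temperature before fluorescence was read at 340 nm excitation/450 nm emission; a per-plate six-point 4-MU standard curve converted signals to dye-equivalent concentration at each compound concentration.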
CRE Fsk mod: alters forskolin-stimulated CRE reporter signaling in CHO cells | hit rate 2.5% among 71,000 | Potency, µM (doses to about 38.2 µM), for inactives: at the top dose activity change, negative = inhibition, hits mostly activators | CHO CRE-bla reporter (cAMP response element driving beta-lactamase), forskolin EC10, beta-lactamase ratio; active = well fitted activation curve with a large enough effect in the signal ratio, with a control signal flat, not every such curve was filed as active; inconclusive = small, poorly fitted or top-dose-only effect, or effect the other way, or a change in a side signal; the % refers to the signal ratio; note: potency is the fitted concentration of half-maximal effect; % of control where 0% means no effect
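Forskolin analogue NKH 477 at EC10 stimulated CRE-driven beta-lactamase in CHO cells alongside compound dilution series. Beta-lactamase was measured with CCF4, excitation 405 nm, emission ratio 460/530 nm.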
HSD17B inh: HSD17B dehydrogenase inhibition; Q99714; recombinant HSD17B10, NADH fluorescence kinetic; Potency, µM (top dose mostly 57.1 µM), for inactives: top-dose activity change, negative = inhibition, hits mostly inhibitors; hit rate 7.6% among 75,000; AID 893;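 note: the protocol describes HADH2 (HSD17B10) and not the HSD17B4 of the title; potency is the fitted concentration of half-maximal effect; % is set by controls: 0 for no effect and ±100 for the full control effect; nearly all actives have a fitted effect of over 70% in size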
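Activity followed as NADH fluorescence increase (ex 360, em 450 nm) every 30 seconds for 4 min, using final 90 uM beta-hydroxybutyryl CoA and 1 mM NAD+. Recombinant His-tagged enzyme, 20 nM, pH 9.0 Tris buffer, 15 min compound preincubation.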
A350 autofl: A350 region autofluorescence; Compound autofluorescence, 340/450 nm, Alexa 350 dye-equivalents; active compounds read high; max dye-equivalent concentration, M; hit rate 11% among 59,000; AID 590; in the data active = max dye-equivalent concentration above about 10 nM; inconclusive = mostly about 1.1 nM to 9.6 nM
AID923: qHTS Assay for Allosteric/Competitive Inhibitors of Caspase-1: Spectroscopic Profiling in AFC Spectral Region; compound fluorescence, AFC spectral region (405/520 nm); Potency, µM (doses to about 57.5 µM), for the others: at the top dose fluorescence increase, actives largely listed as activators; hit rate 1.1% among 75,000; note: potency is the fitted concentration of half-maximal effect; 0% is about no effect
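Compound autofluorescence profiled at 405 nm ex/520 nm em during kinetic caspase 1 run (50 nM enzyme, 5 uM Ac-WEHD-AFC, HEPES pH 7.5, 10 mM DTT). Titration up to 57 uM; baseline from regression intercept, normalized to AFC standard curve.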
Active calls of the source: *; [ ] = remark or other dose. Shown are actives, neighbours in structure and some others; about 14% of the full set was active somewhere. Unless noted, calls come from the whole dose curve; as a rule, active = well fitted curve in the direction sought with a large enough effect; inconclusive = small, poorly fitted or top-dose-only effect, or another doubt; inactive = no such curve, though single readings can be large; an effect the other way counts as inactive or inconclusive.

O=C(NCCO)c1cccc(S(=O)(=O)N2CCCCC2)c1 was read as HADH2 inh inconclusive, 4MU fluor 1.3e-08M*, CRE Fsk mod 6%, HSD17B inh -13%, A350 autofl 1.6e-08M* and AID923 -3%.
For COC(=O)CC1C(C)(C)C(OC(C)=O)C2CC3C4CC(=O)OC(c5ccoc5)[C@]4(C)CCC3[C@@]1(C)C2=O (stereo partly drawn) the results were HSD17B inh -16% and AID923 0%.
For COc1ccccc1NC(=O)N(CCN(C)C)Cc1cc2cc(C)ccc2[nH]c1=O the results were HADH2 inh -1%, 4MU fluor inactive, CRE Fsk mod -3%, HSD17B inh -14%, A350 autofl inactive and AID923 -2%.
COc1ccccc1CNc1nc(-c2ccc(C(=O)N(C)C)cc2)nc2ccccc12 was read as HADH2 inh -3%, 4MU fluor inactive, CRE Fsk mod inconclusive, HSD17B inh inconclusive, A350 autofl inactive and AID923 1%.
`CCOc1ccc2[nH]c(=O)c(CN(Cc3ccc(F)cc3)C(=O)c3ccco3)cc2c1` gave HADH2 inh -9%, 4MU fluor 6.3e-08M*, CRE Fsk mod 6%, HSD17B inh 32µM*, A350 autofl 5e-08M* and AID923 -1%.
Screening COC(=O)[C@@]1(Cc2ccc(OC)cc2)[C@H]2c3cc(C(=O)N(C)C)n(Cc4cc(F)c(F)c(F)c4)c3C[C@H]2CN1C(=O)c1ccccc1 returned HADH2 inh -10%, CRE Fsk mod 8%, HSD17B inh 12% and AID923 1%.
For O=C1OC2(CCCCC2)OC(=O)C1=CNc1ccc2c(c1)OCO2 the results were HADH2 inh 28%, 4MU fluor 6.9e-08M*, CRE Fsk mod 8%, HSD17B inh 1%, A350 autofl 1e-07M* and AID923 0%.
Screening O=C1C2C3C=CC(C3)C2C(=O)N1CNc1ccc(O)cc1 (stereo not drawn) returned HADH2 inh 7.9µM*, 4MU fluor inactive, CRE Fsk mod -7%, HSD17B inh -16%, A350 autofl inactive and AID923 8%.
Cc1ocnc1C(=O)Nc1ccc(Cl)cc1 was read as HADH2 inh 5%, 4MU fluor 1.9e-08M*, CRE Fsk mod -19%, HSD17B inh -23%, A350 autofl 2e-08M* and AID923 2%.
`CC(C)c1nc(SCC(=O)Nc2cccc(C(F)(F)F)c2)c2c(=O)n(C)c(=O)n(C)c2n1` gave HADH2 inh -3%, CRE Fsk mod 3.2µM*, HSD17B inh 14% and AID923 1%.
Screening CC(C)=CCC/C(C)=C/C=C/C1=CC2(C)CC1(C)C(/C=C(\C)CCC=C(C)C)CC2=O (stereo not drawn) returned HADH2 inh 7%[11.4 µM], HSD17B inh -4%[11.4 µM] and AID923 0%[11.5 µM].
For N=C(N)SCc1ccc(Cl)cc1Cl (tested in a mixture with another compound) the results were HADH2 inh -2%[11.4 µM], 4MU fluor inactive, CRE Fsk mod -3%[7.6 µM], HSD17B inh 1%[11.4 µM], A350 autofl inconclusive and AID923 -3%[11.5 µM].
CC1=C(C(=O)OCc2ccccc2)C(c2ccoc2)C(C#N)=C(N)O1 (stereo not drawn) was read as HADH2 inh -17%, 4MU fluor inactive, CRE Fsk mod 2%, HSD17B inh -14%, A350 autofl inconclusive and AID923 3%.
`CSc1nnc2c3c4c(sc3nc(-n3nc(C)cc3C)n12)COC(C)(C)C4` gave HADH2 inh -15%, 4MU fluor 6.7e-08M*, CRE Fsk mod inconclusive, HSD17B inh 25µM*, A350 autofl 8.6e-08M* and AID923 2%.
